High-throughput results deposited in PubChem BioAssay by The Scripps Research Institute Molecular Screening Center.
DAX1 inh-1 – DAX1 (NR0B1) inhibitors on StAR promoter, primary screen, cell-based, luminescence, SF-1 (NR5A1), full-length DAX-1 | HEK293T StAR-luciferase reporter, SF-1/DAX-1 repression relief | 1.1% of 370,000 active | inhibition, % at 6.8 µM;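 active = inhibition above the mean over all tested compounds plus 3 SD, cut at about 3.6% in these data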;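 also: higher inhibition means more luminescence from relief of DAX-1 repression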
DAX1 inh-2 – DAX1 (NR0B1) inhibitors, primary screen, cell-based, HEK293, Gal4-DAX1, luciferase luminescence. AID 504766, 2011. inhibition, % at 6.75 µM. 0.99% of 340,000 active. HEK293 Gal4-DAX1 luciferase reporter. Nuclear receptor subfamily 0 group B member 1 (Homo sapiens), P51843;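 active = inhibition above the mean over all tested compounds plus 3 SD, cut at about 4.2% in these data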;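 also: inhibition shows as a rise in luminescence from relieved DAX1 repression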
Target sequence (P51843 207-470 limits assumed): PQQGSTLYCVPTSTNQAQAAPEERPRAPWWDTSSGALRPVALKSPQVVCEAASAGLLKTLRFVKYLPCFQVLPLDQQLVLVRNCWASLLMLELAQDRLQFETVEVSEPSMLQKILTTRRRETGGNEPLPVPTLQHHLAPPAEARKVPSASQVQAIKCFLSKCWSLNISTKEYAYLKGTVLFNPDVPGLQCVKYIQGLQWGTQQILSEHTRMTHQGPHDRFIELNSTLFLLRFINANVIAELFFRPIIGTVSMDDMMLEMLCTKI
hcDAF-12 act – H. contortus DAF-12 nuclear receptor activators, primary screen, cell-based, luminescence, HEK293, lit1-tk-luc reporter; 1.4% of 370,000 active; activation, % at 6.8 µM; HEK293 hcDAF-12 lit1-tk-luc reporter; 0% DMSO, 100% Δ7-dafachronic acid; AID 652067, 2013;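 active = activation above the mean of all tested compounds plus 3 SD, cut at about 5.5% in these data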
ssDAF-12 act – S. stercoralis DAF-12 nuclear receptor activators, primary screen, cell-based, luminescence, HEK293, GRIP1 co-expression, lit1-tk-luc; activation, % at 6.8 µM; 1% of 370,000 active; Nuclear hormone receptor DAF-12 (Strongyloides stercoralis); AID 652126, 2013; HEK293 ssDAF-12/GRIP1 lit1-tk-luc reporter; % of 3 µM dafachronic acid response;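 active = activation above the mean over all tested compounds plus 3 SD, cut at about 0.9% in these data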
hgDAF12 agonist – H. glycines DAF-12 receptor agonists, primary screen, cell-based, luminescence, HEK293, GAL4 fusion, UAS-luciferase. activation, % at 6.8 µM. 1.8% of 370,000 active. Nuclear hormone receptor DAF-12 (Heterodera glycines), GAL4 fusion. AID 687014, 2013. HEK293 GAL4-hgDAF12 UAS-luciferase reporter, agonist luminescence; normalized to butyrate control;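 active = activation above a cutoff set at the mean of all screened compounds plus 3 SD, cut at about 10% in these data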
Large screens that a line does not name were inactive. A selection: hits, their analogues and other compounds. The true share with any hit is near 4.1%.

COc1ccc(C(O)c2nc(-c3cncnc3)cs2)cc1 (centres undefined)	none (no result: DAX1 inh-2)
Cc1cnc(NC(=O)CN2C(=O)C3CC=CCC3C2=O)s1 (centres undefined)	none
O=C(O)[C@@H]1Cc2ccccc2N1	ssDAF-12 act 1.0
CC(C(=O)Nc1ccc2c(c1)OCCO2)n1nnc(-c2ccccc2)n1 (centres undefined)	none
O=C(N/N=C/c1c[nH]c2ccccc12)c1ccc(Cl)cc1	none
Cc1ccc(S(=O)(=O)N2CC3=C(c4ccccc4)CC4(C)C(=O)C(C)(C)CC4=C3C2)cc1 (centres undefined)	none (no result: DAX1 inh-2)
COc1cccc(-c2cccc(NC(=O)C3CCN(C4CCOCC4)CC3)c2)c1	ssDAF-12 act 1.5
O=c1[nH]c(-c2ccncc2)nc2ccccc12	none
Cc1ccc(O)c(-c2cc(-c3cccc(Br)c3)n[nH]2)c1	none
Cc1ccccc1NC(=O)N(C)[C@H]1C[C@H]2c3[nH]c4c(-c5ccc6c(c5)OCO6)cccc4c3CCN2C(=O)[C@H]1[C@H](C)O	none (no result: DAX1 inh-2)
Nc1nc(SCC(=O)N2CCCC2)[nH]c(=O)c1NC(=O)c1ccco1	ssDAF-12 act 2.3
Cc1cccc(NC(=S)N(CCN(C)C)Cc2cc3cccc(C)c3[nH]c2=O)c1	none
Cc1ccccc1C(=O)NC1CCCCN(Cc2ccc(Cl)cc2)C1=O (centres undefined)	none (no result: DAX1 inh-2)
COC(=O)C1C(=O)c2c([nH]c(C(=O)OCC3CCCO3)c2C)CC1C (centres undefined)	DAX1 inh-2 5.8
CCOC(=O)c1[nH]c2c(c1C)C(=O)CC(c1ccco1)C2 (centres undefined)	DAX1 inh-1 7.0
Cc1cc(Nc2ccc(F)c(Cl)c2)n2ncnc2n1	DAX1 inh-2 4.5
Cc1ccc(N2N=C(c3ccc(F)cc3)CC2c2ccco2)cc1 (centres undefined)	DAX1 inh-2 5.1
CCCc1cc(C(=O)NNC(=S)Nc2cccc(C)c2)cs1	hgDAF12 agonist 11
CCC(=O)N(C)CCc1cc2c(c(OC)c1/C=N/NC(=O)c1ccncc1)OCO2	DAX1 inh-2 4.2
COCCn1c(C)cc(C(=O)COC(=O)C23CC4CC(CC(O)(C4)C2)C3)c1C	DAX1 inh-1 4.5
Cc1ccc(S(=O)(=O)Nc2ccncc2)c(C)c1N(C)S(=O)(=O)c1ccc(F)cc1	hcDAF-12 act 5.7
COc1ccc(C2CC(=O)C(c3ccc(C#N)cc3)=CN2Cc2ccccc2)cc1 (centres undefined)	none (no result: DAX1 inh-2)
COC(=O)c1ccc2c(c1)N(C)CCS2	DAX1 inh-2 4.4
O=C(N/N=C/C=C\c1ccco1)c1cccs1	ssDAF-12 act 1.3 (no result: DAX1 inh-2)
Cc1ccccc1C(=O)Nc1ccnn1C1CCN(Cc2c(C)n(C)c3ccccc23)CC1	hcDAF-12 act 6.1
FC(F)(F)c1ccc(C2NCCc3sccc32)cc1 (centres undefined)	none
Cc1ccc(OCc2cc(C(=O)N(C)C3CCCc4ccccc43)no2)cc1C (centres undefined)	hcDAF-12 act 5.8, hgDAF12 agonist 11
O=C1Nc2ccccc2O/C1=C\c1ccccc1Br	none
Oc1cccc(C2c3[nH]c4ccccc4c3CCN2Cc2ccoc2)c1 (centres undefined)	ssDAF-12 act 1.4
Cc1nc2ccc(NC(=O)Cc3c(F)cccc3Cl)cc2s1	hgDAF12 agonist 11
O=C(CC1CCCC1)N[C@H](C(=O)N1CCC[C@H]1C(=O)NC1CCCC1)C1CCCCC1	none (no result: DAX1 inh-2)
Cc1cccc(NC(=S)N2CCN(Cc3ccccc3)CC2)c1C	hcDAF-12 act 5.9
CC(C)(C)c1csc(NC(=O)c2ccccc2O)n1	none
COC(=O)C1CN(C(=O)c2ccc(OC(F)F)cc2)c2ccccc2O1 (centres undefined)	DAX1 inh-2 4.3
O=c1[nH]c(-c2ccccc2)cnc1-c1ccccc1	hgDAF12 agonist 11 (no result: DAX1 inh-2)
COc1ccc(N2C(=O)c3[nH]nc(-c4ccccc4)c3C2c2cccc(C(F)(F)F)c2)cc1 (centres undefined)	none (no result: DAX1 inh-2)
CC(=O)Oc1oc(-c2ccccc2)nc1C=Nc1ccccc1	none
CCCn1c(N)c(N(CCOC)C(=O)CSc2cc(C)c3ccccc3n2)c(=O)[nH]c1=O	none
COC(=O)C1=C(C)NC(C)=C(C(=O)OC)C(N2C(=O)CCC2=O)C1 (centres undefined)	none (no result: DAX1 inh-2)
S=C(Nc1ccccc1)N1CCN(C/C=C/c2ccccc2)CC1	DAX1 inh-1 3.6
O=C(CCc1ccccc1)N[C@H]1[C@H](O)CCC[C@]12C(=O)N(Cc1ccccc1)c1ccccc12	none (no result: DAX1 inh-2)
CCN(Cc1ccccc1)C(=O)C1CCCN(c2ncccn2)C1 (centres undefined)	none (no result: DAX1 inh-2)
Nc1sccc1C(=O)NC1CC1	none (no result: DAX1 inh-2)
COc1ccc(C2CC(c3ccccc3O)=NN2c2ccccc2)cc1 (centres undefined)	none
CCOc1cc(/C=C(\C#N)c2nc3ccccc3[nH]2)ccc1OC(C)C(=O)O (centres undefined)	none
CC(C)C(=O)Nc1cc(S(=O)(=O)Nc2ccc(Cl)cc2)ccc1Cl	none
COc1cc(NC(=O)c2cc3ccccc3cc2OC)ccc1NC(=O)c1cccs1	none
O=C(NN=Cc1ccccc1Cl)c1cccc2ccccc12	none
CCOC(=O)C(CCCCCCC(NC(C)=O)(C(=O)OCC)C(=O)OCC)(NC(C)=O)C(=O)OCC	DAX1 inh-2 4.7
Cc1ccc2nc3ccc(N4CCN(C)CC4)nn3c(=O)c2c1	DAX1 inh-1 4.3, hcDAF-12 act 5.7
COc1cc(Nc2ccn3nc(-c4ccc(F)cc4)cc3n2)cc(OC)c1OC	none (no result: DAX1 inh-2)
O=C(CN1CCC(NC(=O)C2CC2)CC1)Nc1cccc(F)c1	ssDAF-12 act 0.9
C=CCC1(CC=C)CCCN1C(=O)c1ccc2oc(CCCC)nc2c1	DAX1 inh-2 4.9, hcDAF-12 act 6.3, hgDAF12 agonist 12
Clc1ccc2nc(-c3cccc(Br)c3)c(Cc3ccccc3)n2c1	none (no result: DAX1 inh-2)
COc1ccc(-c2csc(Nc3ccccc3)[n+]2Cc2ccccc2)cc1	ssDAF-12 act 0.9
COc1cccc(NC(=S)Nc2cc(C)cc(C)n2)c1	DAX1 inh-2 5.3, ssDAF-12 act 1.7
C[C@@H]1CCCCO[C@@H](CN(C)C(=O)c2ccncc2)[C@@H](C)CN([C@H](C)CO)C(=O)c2cc(NC(=O)Cc3ccccc3)ccc2O1	hgDAF12 agonist 11
Oc1ccccc1N=Nc1ccccc1O	none
O=C(c1ccc(Cl)cc1)N1CCC2CC1c1cc(-c3ccccc3)ccc12 (centres undefined)	none
CCOC(=O)C1=NOC(C(=O)NN(C)c2ncc(C(F)(F)F)cc2Cl)C1 (centres undefined)	none
O=C(c1ccc2c(c1)CCN2S(=O)(=O)c1ccccc1)N1CCN(c2ccccc2F)CC1	none
CC(=O)c1sc(NC(=O)c2ccc(Cn3cc(Br)cn3)o2)nc1C	none
CCCCNC(=O)C1(C)CCN1C(=O)c1cccc(OC(F)(F)F)c1 (centres undefined)	none (no result: DAX1 inh-2)
COC(=O)c1cc2c(c3c4cc(OC)ccc4n(S(=O)(=O)c4ccc(OC)cc4)c13)C(=O)N(C1CCCCC1)C2	none (no result: DAX1 inh-2)
COC(=O)NNC(=O)c1ccccc1OC	hcDAF-12 act 6.2
